Records with an inconclusive call do not appear. A call without a number means that no potency is given here. Values without a mark were called inactive. Active and inactive are the calls of the source. Calls follow the shape of the dose curve; as a rule, active = well fitted cell-killing curve with a large enough effect in the repeat runs; inconclusive = weak or mixed curves, or effect the other way; inactive = flat fitted curve, though single readings scatter.
Potency is read from the fitted curve at half-maximal effect.

This assay in a line: Caspase-3/7 induction in HepG2 cells by small molecules, qHTS cell viability counter screen (AID 1346981). Also: nearly all actives have a fitted effect of over 30% in size. The note with it: CellTiter-Fluor fluorescence, 17 h; series mostly up to 92.4 µM; activity change, negative = cytotoxicity: at the top concentration. From the text: U.S. Tox21 Program National Center for Advancing Translational Sciences [NCATS] NIH Chemical Genomics Center [NCGC] U.S. Environmental Protection Agency [EPA] National Institutes of Environmental Health Sciences [NIEHS] National Toxicology Program [NTP] U.S. Food and Drug Administration [FDA] Tox21 Assay Overview: Apoptosis is a process of programmed cell death and plays a central role in the development of multicellular organisms. It is a highly regulated process and induces cell death by activating caspases, which are the members of cysteine aspartic acid-specific protease (caspase) family. Caspases involved in apoptosis are classified by their mechanism of action as initiator caspases (caspase-2, -8, -9 and -10) and executioner caspases (caspase-3, -6, and -7). Inhibition of apoptosis results in number of cancers, autoimmune diseases, inflammatory diseases and viral infection. To identify small molecule compounds that induce apoptosis, a homogeneous, luminescent Caspase-Glo 3/7 assay was used. Wild type HepG2 cells were used to screen Tox21 libraries for identifying caspase-3/7 activity inducers. Also cytotoxicity of the compounds was tested in parallel by measuring the cell viability using CellTiter-Fluor assay system in the same wells.
Tox21 Assay Protocol Summary: HepG2 cells were dispensed at 2,000 per well in 5uL of culture medium into white solid bottom 1536-well plates (Corning Life Sciences, Corning, NY) using a Multidrop Combi (Thermo Scientific, Waltham, MA) dispenser. The assay plates were incubated at 37 C and 5% CO2 for 5hr, and then 23nL of compounds dissolved in DMSO and positive control were transferred using a Pintool station ([…], San Diego, CA). The assay plates were incubated at 37C and 5% CO2 for 17hr. For cytotoxicity read, after 16hr incubation at 37C, 1uL CellTiter-Fluor reagent (Promega Corporation, Madison, WI) was added to each well of the assay plates using Flying Reagent Dispenser (FRD, Aurora Discovery, San Diego, CA). After 1hr incubation at 37C and 5% CO2, the fluorescence signal was quantified using a ViewLux plate reader (PerkinElmer, Shelton, CT).
For orientation: Quantitative high-throughput screening tests each substance at several concentrations.
Turning to `Oc1cc(Cl)ccc1Oc1ccc(Cl)cc1Cl`, the Potency is 44.3 µM (active).

For the compound `C1=Cc2cccc3cccc1c23`, the Potency result was “inactive”.

For the compound `ClC1C(Cl)C(Cl)C(Cl)C(Cl)C1Cl` (stereo not given), the Potency entry was “inactive”.

As for `Cc1c(COC(=O)[C@@H]2[C@H](/C=C(\Cl)C(F)(F)F)C2(C)C)cccc1-c1ccccc1`, the “activity change, negative = cytotoxicity” value was 5.95%.

Turning to `N#Cc1cc(Br)c(O)c(Br)c1`, the “activity change, negative = cytotoxicity” value is -11.6%.

As for `Cc1ccccc1[N+](=O)[O-]`, the Potency result was “inactive”.

For `CC(C)c1ccc(CO)cc1`, the Potency result is “inactive”.

On to `Nc1ccc(Cl)c(Cl)c1`, for which the Potency result is “inactive”.

Turning to `Oc1cc(Cl)c(Cl)cc1Cl`, the Potency result was “inactive”.

With `c1ccc(-c2cccc(-c3ccccc3)c2)cc1`, the “activity change, negative = cytotoxicity” value is 8.17%.

In the case of `C[C@]12CCC(=O)C(O)=C1CC[C@@H]1[C@@H]2CC[C@]2(C)C(=O)CC[C@@H]12`, the Potency result was “inactive”.

For the compound `C=CC(=O)OCCO`, the Potency entry is “inactive”.

`CCC(=O)O[C@H]1CC[C@H]2[C@@H]3CCC4=CC(=O)CC[C@]4(C)[C@H]3CC[C@]12C`: the Potency entry was “inactive”.

For `CCN(CC)N=O`, the Potency result was “inactive”.

Turning to `COP(=S)(OC)Oc1cc(Cl)c(Cl)cc1Cl`, the Potency result was “inactive”.

Take `CCOc1cc(Oc2ccc(C(F)(F)F)cc2Cl)ccc1[N+](=O)[O-]`: the “activity change, negative = cytotoxicity” value is -2.1%.

As to `O=C(NC(=O)c1c(F)cccc1F)Nc1ccc(Cl)cc1`, the “activity change, negative = cytotoxicity” value is -0.05%.

Take `CCC(C)(c1ccc(O)cc1)c1ccc(O)cc1`: the “activity change, negative = cytotoxicity” value was -6.42%.

For the compound `CCCCCCCCCCCOC(=O)c1ccccc1C(=O)OCCCCCCCCCCC`, the Potency entry was “inactive”.

With `CCCCCCCCC(=O)NCc1ccc(O)c(OC)c1`, the Potency result was “inactive”.

`CNC(=O)Oc1cccc2c1OC(C)(C)O2`: the Potency entry was “inactive”.

Take `OCC(O)CO`: the Potency entry is “inactive”.

`CC(C)(OOC(C)(C)c1ccccc1)c1ccccc1`: the Potency result was “inactive”.

Turning to `CCN(N=O)C(N)=O`, the Potency result is “inactive”.

With `O=[N+]([O-])c1c(Cl)c(Cl)c(Cl)c(Cl)c1Cl`, the Potency entry was “inactive”.

For `CCN(CC)C(=O)/C(Cl)=C(\C)OP(=O)(OC)OC`, the Potency result is “inactive”.

In the case of `CN(C)C(=O)Nc1ccc(Cl)cc1`, the Potency result was “inactive”.

Regarding `O=Cc1ccco1`, the Potency entry is “inactive”.

With `CNC(=O)N(C)c1nnc(C(C)(C)C)s1`, the Potency entry is “inactive”.

Consider `CN(C)c1ccc(C(=O)c2ccc(N(C)C)cc2)cc1`, for which the Potency was 48.6 µM (active).

As to `Nc1ccncc1`, the Potency result was “inactive”.

With `COP(=O)(OC)OC`, the “activity change, negative = cytotoxicity” value was 0.563%.

`O=P(Oc1ccccc1)(Oc1ccccc1)Oc1ccccc1`: the Potency entry is “inactive”.

As for `c1cc(OCC2CO2)ccc1Cc1ccc(OCC2CO2)cc1` (stereo not given), the “activity change, negative = cytotoxicity” value was -17.5%.

Turning to `C=CCc1ccc(OC)cc1`, the Potency entry was “inactive”.

For `NNC(N)=S`, the Potency entry is “inactive”.

Regarding `COc1ccc(C=O)cc1`, the Potency result is “inactive”.

On to `c1ccc(P(c2ccccc2)c2ccccc2)cc1`, for which the Potency result is “inactive”.

In the case of `Cc1cccc(N)c1N`, the “activity change, negative = cytotoxicity” value is -13.8%.

Take `CCC(CC)Nc1c([N+](=O)[O-])cc(C)c(C)c1[N+](=O)[O-]`: the Potency entry is “inactive”.

(Values after PubChem BioAssay (Tox21).)
